The target of test [1] is Cellular tumor antigen p53 (Homo sapiens) (UniProt P04637). Briefly: TOX21_p53_BLA_p2_ratio: Tox21 HCT-116 p53 Agonism Beta-lactamase Assay, Ratio, Phase 2 (AID 2283592). The gist of the method: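 DMSO-normalized, positive-direction endpoint derived from the 460 nm/530 nm FRET ratio in HCT116 p53 beta-lactamase reporter cells exposed 16 h at 37C and loaded with CCF4-AM for 2 h.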

A short description of test [2]: TOX21_p53_BLA_p3_viability: Viability Assessment in the Tox21 HCT-116 p53 Agonism Beta-lactamase Assay, Phase 3 (AID 2283593).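 Also: cells exposed to compound for 16 h before reading.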 In short, it runs like this: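 HCT116 cells, 4000/well, dosed 5 h after plating by pin transfer (217-fold dilution from DMSO stock) and incubated 16 h at 37C, 5% CO2. Viability read as ATP luminescence with CellTiter-Glo after 30 min at room temperature.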

The target of test [3] is Cellular tumor antigen p53 (Homo sapiens) (UniProt P04637). Briefly: TOX21_p53_BLA_p3_ratio: Tox21 HCT-116 p53 Agonism Beta-lactamase Assay, Ratio, Phase 3 (AID 2283596). In short, it runs like this:
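Cells were seeded at 4000/well, rested 5 h at 37C, then dosed with DMSO compound solutions (217-fold dilution) for 16 h. CCF4-AM substrate was loaded for 2 h at room temperature, and the 460/530 nm emission ratio was fitted for gain of signal versus DMSO.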

The nature of test [4]: TOX21_p53_BLA_p2_viability: Viability Assessment in the Tox21 HCT-116 p53 Agonism Beta-lactamase Assay, Phase 2 (AID 2283591).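 Also: compound exposure lasted 16 h at 37 °C; actives lower the ATP signal meaning cytotoxicity.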 The gist of the method:
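HCT116 p53-bla cells, 4000/well, dosed after 5 h plating (217-fold dilution of DMSO stocks) and incubated 16 h at 37C. Viability taken as cellular ATP by CellTiter-Glo luminescence after 30 min RT; signal loss marks cytotoxicity.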

Test [5] in a line: TOX21_p53_BLA_p5_viability: Viability Assessment in the Tox21 HCT-116 p53 Agonism Beta-lactamase Assay, Phase 5 (AID 2283600). The gist of the method: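 Here cell health was gauged by ATP levels in wells holding 4000 cells, each treated 16 h with DMSO-delivered compounds at 217-fold dilution; reduced luminescence marked toxicity.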
Test [6] concerns the target Cellular tumor antigen p53 (Homo sapiens) (UniProt P04637). The experiment in a line: TOX21_p53_BLA_p4_ratio: Tox21 HCT-116 p53 Agonism Beta-lactamase Assay, Ratio, Phase 4 (AID 2283601). The gist of the method: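 HCT-116 p53 beta-lactamase reporter cells (4000/well) preincubated 5 h, then compound (217-fold dilution of DMSO stock) for 16 h at 37C. CCF4-AM substrate added 2 h at room temperature; 460/530 nm emission ratio fitted upward versus DMSO.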

The target is the same in test [7]. Briefly: TOX21_p53_BLA_p5_ratio: Tox21 HCT-116 p53 Agonism Beta-lactamase Assay, Ratio, Phase 5 (AID 2283599). In short, it runs like this: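 HCT-116 p53-bla cells (4000/well) plated 5 h, dosed with compound (217-fold DMSO dilution) for 16 h at 37 C; CCF4-AM substrate 2 h at room temperature. Activity is the 460/530 nm emission ratio (405 nm excitation), fitted in gain-of-signal direction versus DMSO.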

Test [8] can be described thus: TOX21_p53_BLA_p4_viability: Viability Assessment in the Tox21 HCT-116 p53 Agonism Beta-lactamase Assay, Phase 4 (AID 2283597).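 Also: hits lower the luminescence signal meaning cytotoxicity.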 In short, it runs like this:
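In this multiplexed secondary endpoint, HCT116 cells (4000 per well, compound at 5 h, 16 h treatment) received CellTiter-Glo after the beta-lactamase read. Luminescence after 30 min RT reflects ATP, and falling signal marks cytotoxicity.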

SMILES strings stand for the structures. Values joined by “and” are separate entries in the source; they are usually repeats but may differ in a detail not shown here. Identical values can stand only once. Results filed as inconclusive are left out. The source holds several records for some structures; these can differ, active in one and inactive in another. Active and inactive are the calls of the source. The calls were made as follows: active = hit-call score of the fitted dose curve at least 0.9, where 1 is the maximum; inconclusive = response in the unintended direction; inactive = score below 0.9.

Chain of Cellular tumor antigen p53 (Homo sapiens) (P04637 whole entry, looked up): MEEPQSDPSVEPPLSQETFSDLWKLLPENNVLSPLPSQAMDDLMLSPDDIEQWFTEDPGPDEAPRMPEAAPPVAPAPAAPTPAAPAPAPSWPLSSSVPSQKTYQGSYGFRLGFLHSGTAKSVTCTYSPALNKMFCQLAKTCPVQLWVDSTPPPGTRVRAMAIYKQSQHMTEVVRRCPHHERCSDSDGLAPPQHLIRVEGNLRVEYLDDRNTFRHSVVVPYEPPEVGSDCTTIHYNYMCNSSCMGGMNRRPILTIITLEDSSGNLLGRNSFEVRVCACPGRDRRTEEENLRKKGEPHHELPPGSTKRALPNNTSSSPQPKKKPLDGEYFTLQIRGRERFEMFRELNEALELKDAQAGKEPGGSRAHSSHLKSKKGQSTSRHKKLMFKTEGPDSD

Take `Nc1ccc(S(=O)(=O)O)cc1`: the result in test [1], in test [2] and in test [3] was inactive.

On to `CCCCOC(=O)CO`, for which the compound was called inactive in test [4], in test [5] and in test [6].

`C=C(C)C(=O)OC(C)C`: the result in test [1] and in test [2] was inactive.

`C[C@@H](CN(C)C)CN1c2ccccc2Sc2ccccc21`: the compound was classed as inactive in test [4], in test [7] and in test [6].

Take `C=CC(=O)OCCCl`: the compound was classed as inactive in test [4] and in test [5].

As for `CC(C)CC(O)CC(C)C`, the result in test [4] and in test [5] was inactive.

`CC[N+](C)(CC)CCOC(=O)C(O)(c1ccccc1)C1CCCCC1` (stereo not given): the compound was called inactive in test [4] and in test [5].

By AC50 is commonly meant the midpoint of the concentration-response curve, whichever way the signal moves. Turning to `COC(=O)C[C@](O)(CCCC(C)(C)O)C(=O)O[C@@H]1C(OC)=CC23CCCN2CCc2cc4c(cc2[C@H]13)OCO4` (stereo not given in full), the AC50 is 0.0202 µM (active) in test [1]; 45.4 nM (active) and 43.1 nM (active) in test [3]; 0.014 µM (active) in test [8]; 0.0379 µM (active) in test [7]. The result in test [1], in test [2], in test [7] and in test [5] was inactive.

Regarding `CCCC(=O)Nc1c(I)cc(I)c(CC(CC)C(=O)O)c1I` (stereo not given), the result in test [1] was inactive.

`Cc1c(N)cccc1Cl`: the outcome in test [1], in test [2], in test [3], in test [8], in test [7] and in test [5] was inactive.

As to `O=S1(=O)c2cccc3cccc(c23)N1CCCN1CCN(c2ccc(F)cc2)CC1`, the result in test [1], in test [2], in test [3], in test [7], in test [5] and in test [6] was inactive. Further, the concentration at half-maximal activity (AC50) in test [8] was 41.2 µM (active).

Consider `COc1ccc2cc(CCC(C)=O)ccc2c1`, for which the result in test [1], in test [2], in test [3], in test [8], in test [7] and in test [5] was inactive.

With `CC(N)C12CC3CC(CC(C3)C1)C2` (stereo not given), the result in test [1], in test [2], in test [3], in test [8], in test [7] and in test [5] was inactive.

`NCC[C@H](O)C(=O)N[C@@H]1C[C@H](N)[C@@H](O[C@H]2O[C@H](CN)[C@@H](O)[C@H](O)[C@H]2O)[C@H](O)[C@H]1O[C@H]1O[C@H](CO)[C@@H](O)[C@H](N)[C@H]1O`: the result in test [1], in test [2], in test [3], in test [8], in test [7] and in test [5] was inactive.

Take `O=C(O)Cc1ccccc1Oc1ccc(Cl)cc1Cl`: the outcome in test [1], in test [2], in test [3], in test [8], in test [7] and in test [5] was inactive. In addition, the outcome in test [6] was inactive.

Take `CO[C@@H]1[C@@H](O[C@@H]2O[C@H](C)[C@@H](O[C@H]3C[C@](C)(O)[C@@H](O)[C@H](C)O3)[C@H](N(C)C)[C@H]2O)[C@H](CC=O)C[C@@H](C)[C@H](O[C@H]2CC[C@H](N(C)C)[C@@H](C)O2)/C=C\C=C\C[C@@H](C)OC(=O)C[C@H]1O`: the result in test [1], in test [2], in test [3], in test [8] and in test [7] was inactive.

As to `CCN1CC(CCN2CCOCC2)C(c2ccccc2)(c2ccccc2)C1=O` (stereo not given), the result in test [1], in test [2], in test [3], in test [8] and in test [7] was inactive.

In the case of `CCCCNC1CC(C)(C)NC(C)(C)C1`, the result in test [1], in test [2], in test [3], in test [8] and in test [7] was inactive.

In the case of `CC(=O)Nc1ccc(S(=O)(=O)Nc2ccc([N+](=O)[O-])cc2)cc1`, the outcome in test [1], in test [2], in test [3], in test [8] and in test [7] was inactive.

`C[N+](C)(CCOc1ccccc1)Cc1cccs1`: the outcome in test [1], in test [2], in test [3], in test [8], in test [7] and in test [5] was inactive. Further, in test [6], the outcome was inactive.

On to `Cc1cc2c(cc1S(N)(=O)=O)S(=O)(=O)CCC2`, for which the outcome in test [1], in test [2], in test [3], in test [8], in test [7] and in test [5] was inactive. The result in test [6] was inactive.

On to `Oc1ccc(Cc2ccccc2)cc1`, for which the half-maximal activity concentration (AC50) in test [1] is 66.5 µM (active). Also, the outcome in test [2], in test [3], in test [8], in test [7], in test [5] and in test [6] was inactive.

For the compound `CC1(C)[C@@H]2CC[C@@]1(C)[C@H](OC(=O)CSC#N)C2`, the result in test [1], in test [2], in test [3], in test [8] and in test [7] was inactive.

For `C#CCOc1ccc2c(C)cc(=O)oc2c1`, the outcome in test [1], in test [2], in test [3], in test [8], in test [7] and in test [5] was inactive. For the same compound, in test [6], the outcome was inactive.

As for `NCCc1ccc(O)c(O)c1`, the result in test [1], in test [2], in test [3], in test [8], in test [7] and in test [5] was inactive.

In the case of `Cc1ccc2c(c1[N+](=O)[O-])C(=O)c1ccccc1C2=O`, the figures for the half-maximal activity concentration (AC50) in test [1], in test [7] and in test [6] were 22.5 µM (active), 20.3 µM (active) and 25.7 µM (active), respectively. Besides, the result in test [2], in test [3], in test [8] and in test [5] was inactive.

`CCCCN1CCCC[C@H]1C(=O)Nc1c(C)cccc1C`: the outcome in test [1], in test [2], in test [3], in test [8], in test [7] and in test [5] was inactive.

As for `O=C(O)CN1C(=O)c2cccc3cccc(c23)C1=O`, the outcome in test [1], in test [2], in test [3], in test [8] and in test [7] was inactive.

Consider `Cc1cccc(C)c1Nc1ncccc1C(=O)O`, for which the AC50 in test [1] is 43.8 µM (active). Also, the compound was called inactive in test [2], in test [3], in test [8], in test [7], in test [5] and in test [6].

As for `CCOC(=O)CC#N`, the outcome in test [1], in test [2], in test [3], in test [8], in test [7] and in test [5] was inactive.

Turning to `O=C(Cn1cnnn1)N[C@@H]1C(=O)N2C(C(=O)O)=C(CSc3nncs3)CS[C@H]12`, the result in test [1], in test [2], in test [3], in test [8], in test [7] and in test [5] was inactive.

As for `CC1=C(C=O)C(C)(C)CC=C1`, the outcome in test [1], in test [2], in test [3], in test [8] and in test [7] was inactive.

Regarding `COc1ccc2c(=O)c(C)c(-c3ccccc3)oc2c1CN(C)C`, the result in test [1], in test [2], in test [3], in test [8] and in test [7] was inactive.

The values are drawn from PubChem BioAssay (EPA / NIEHS).
